From PubChem BioAssay (EPA / NIEHS) come the findings set out here.

Assay [1] is described as follows: CCTE_Shafer_MEA_acute_spike_number: CCTE's Neural Acute Assay for Total Number of Spikes, Shafer Lab (AID 2284008).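 On AC50: curve fitted for decrease in spike count so AC50 reflects inhibitors.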 A digest of the protocol: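 Total spike count from 40 min recordings before and during compound exposure (0.03-40 uM), given as per-well percent change. Cortical cultures from rat, DIV 13 or 15, 37 C; adaptive detection threshold 8x rms noise.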
Assay [2] is described as follows: CCTE_Shafer_MEA_acute_firing_rate_mean: CCTE's Neural Acute Assay for Mean Firing Rate, Shafer Lab (AID 2284009).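 Further: analyzed for loss of signal so actives lower firing rate relative to DMSO.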 A digest of the protocol: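 Spontaneous spiking of primary rat cortical networks, DIV 13/15, 37 C. Compound 0.03-40 uM, n ≥3 wells; 40 min baseline vs 40 min treated. Endpoint fitted in loss-of-signal direction against DMSO.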
Assay [3] is described as follows: CCTE_Harrill_HTTr_Viability_MCF7: CCTE's 6-hour Cell Viability Assessment for the High-Throughput Transcriptomics (HTTr) Platform, in MCF-7 cells cultured in DMEM + 10% fetal bovine serum, Harrill Lab (AID 2284010). A digest of the protocol: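 PI exclusion, high-content imaging; 8-pt dilution series, 6 h exposure; bidirectional fit vs DMSO (neg. ctrl/baseline); gain of signal = loss of membrane integrity.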

Assay [4] is described as follows: CCTE_Harrill_HTTr_Apoptosis_MCF7: CCTE's 6-hour Apoptosis Assessment for the High-Throughput Transcriptomics (HTTr) Platform, in MCF-7 cells cultured in DMEM + 10% fetal bovine serum, Harrill Lab (AID 2284011). A digest of the protocol:
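High-content imaging of CellEvent Caspase 3/7 Green signal follows a six-hour exposure, with eight concentrations per chemical. MCF-7 cells grown in DMEM plus 10% fetal bovine serum; activity fitted in both directions against DMSO.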

Assay [5] in a line: CCTE_Shafer_MEA_acute_burst_number: CCTE's Neural Acute Assay for Single-Electrode Bursts, Shafer Lab (AID 2284013). A digest of the protocol:
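Burst totals were derived with adaptive spike detection (8x rms threshold) on filtered signals from rat cortical cultures; change relative to pre-treatment baseline after 40-min compound exposure (0.03-40 uM) was fitted in the negative direction against DMSO.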

A short description of assay [6]: CCTE_Shafer_MEA_acute_burst_duration_mean: CCTE's Neural Acute Assay for Mean Burst Duration, Shafer Lab (AID 2284014).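 Further: hits are decreases in mean burst duration relative to DMSO controls.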 The method, boiled down:
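Acute exposure of mature rat cortical networks (DIV 13 or 15) grown on microelectrode arrays to 0.03-40 uM compound. Mean burst duration compared with the 40-min pre-dose baseline over a 40-min post-dose recording at 37 C.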

A short description of assay [7]: CCTE_Shafer_MEA_acute_per_burst_spike_number_mean: CCTE's Neural Acute Assay for Average Number of Spikes Per Burst, Shafer Lab (AID 2284015).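 Further: hits are decreases in mean spikes per burst versus baseline.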 A digest of the protocol:
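Percent change in mean spikes per single-electrode burst is compared between a 40 min baseline and a 40 min recording with compound (0.03-40 uM). Cultures were rat cortical neurons on MEA plates at DIV 13 or 15, recorded at 37 C, with DMSO as the negative control.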

Assay [8] is described as follows: CCTE_Shafer_MEA_acute_interburst_interval_mean: CCTE's Neural Acute Assay for Mean Interburst Interval, Shafer Lab (AID 2284016).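 Further: percent change of mean interburst interval versus each well's own pre-dose baseline; curves fitted for decrease in interburst interval relative to DMSO.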 The method, boiled down:
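Percent change in mean single-electrode interburst interval was calculated per well from 40 min recordings before and after compound (0.03-40 uM). Recordings were made at 37 C on rat cortical cultures at DIV 13 or 15, with spikes detected at 8x rms threshold.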

Assay [9] can be described thus: CCTE_Shafer_MEA_acute_burst_percentage_mean: CCTE's Neural Acute Assay for Percentage of Spikes in a Burst, Shafer Lab (AID 2284017).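 On AC50: curve fitted for loss of signal so potency reflects decreased burst percentage.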 A digest of the protocol:
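Well-level mean burst percentage from a 40-min recording after compound (0.03-40 uM) expressed as percent change from a 40-min baseline at 37C. Cultures: primary rat cortical neurons on MEA, dosed on DIV 13 or 15; fitted downward relative to DMSO.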

Assay [10] in a line: CCTE_Simmons_MITO_viability: CellTiter-Glo Viability Assessment for CCTE's HepG2 Seahorse XF Respirometric Screening Assay [post-hoc], Simmons Lab (AID 2284007; active means hit-call score of the fitted dose curve at least 0.9, where 1 is the maximum). A digest of the protocol:
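Luciferase-coupled ATP luminescence, single endpoint. HepG2, post-respirometry. Compound 125 nM–100 uM final, 7 conc., 90 min. n=3 biological, technical singles. DMSO vehicle/baseline; dichlone 10 nM–100 uM, 8 conc., as positive control.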

Structures are written as SMILES. Results filed as inconclusive are left out. Activity calls are given as the source filed them. How the source made its calls, unless noted: active means hit-call score of the fitted dose curve at least 0.9, where 1 is the maximum; inactive means score below 0.9.

On to `CC(C)C1(C)N=C(c2ncccc2C(=O)O)NC1=O` (stereo not drawn), for which the outcome in assay [1], in [2], in [3], in [4], in assay [5] and in assay [6] was inactive. Besides, the outcome in assay [7], in assay [8] and in assay [9] was inactive.
Consider `COCC(=O)N(c1c(C)cccc1C)C(C)C(=O)OC` (stereo not drawn), for which the outcome in [1], in assay [2], in assay [3], in assay [4], in [5] and in assay [6] was inactive. Besides, the call in assay [7], in [8] and in assay [9] was inactive.
For the molecule `CC(C)N1C(=O)c2ccccc2NS1(=O)=O`, the call in [1], in [2], in assay [3], in assay [4], in assay [5] and in [6] was inactive. In addition, the call in [7], in assay [8] and in assay [9] was inactive.
The AC50 is the concentration giving half of the maximal activity seen. Turning to `Cn1c(-c2ccccc2)cc(-c2ccccc2)[n+]1C`, the outcome in assay [10], in assay [3], in assay [4], in [6] and in assay [7] was inactive. For the same molecule, the half-maximal activity concentration (AC50) in assay [1] was 1.05 µM (active); in assay [2], 1.05 µM (active); in [5], 1.15 µM (active); in assay [9], 31.4 µM (active).
On to `COC(=O)N(C(=O)N1CO[C@@]2(C(=O)OC)Cc3cc(Cl)ccc3C2=N1)c1ccc(OC(F)(F)F)cc1`, for which the AC50 was 8.32 µM (active) in assay [1], 8.24 µM (active) in [2], 15 µM (active) in assay [8] and 28.9 µM (active) in [9]. The result in assay [3], in assay [4], in assay [5], in assay [6] and in assay [7] was inactive.
Turning to `CCOC(=O)C(C)OC(=O)c1cc(Oc2ccc(C(F)(F)F)cc2Cl)ccc1[N+](=O)[O-]` (stereo not drawn), the half-maximal activity concentration (AC50) was 5.49 µM (active) in assay [1] and 5.46 µM (active) in assay [2]. In addition, the outcome in assay [3], in assay [4], in [5], in [6], in assay [7] and in [8] was inactive. For the same molecule, the outcome in assay [9] was inactive.
On to `COCC(C)N(C(=O)CCl)c1c(C)csc1C` (stereo not drawn), for which the molecule was called inactive in [10], in assay [3] and in assay [4].
For `O=C1C2CC=CCC2C(=O)N1SC(Cl)(Cl)Cl` (stereo not drawn), the call in assay [10], in assay [3] and in [4] was inactive.
As for `CC(C)N1C(=O)N(c2ccccc2)CSC1=NC(C)(C)C`, the AC50 in assay [1] is 5.21 µM (active); in assay [2], 5.27 µM (active); in [5], 4.94 µM (active); in assay [7], 20 µM (active); in assay [9] it was 20 µM (active). Besides, the outcome in assay [3], in assay [4], in [6] and in assay [8] was inactive.
As to `CCNP(=S)(OC)O/C(C)=C/C(=O)OC(C)C` (stereo not drawn), the result in assay [10], in [3] and in assay [4] was inactive.
In the case of `C=C(C)CN(CC)c1c([N+](=O)[O-])cc(C(F)(F)F)cc1[N+](=O)[O-]`, the AC50 in assay [1] and in assay [2] was 31.9 µM (active) each time. The result in assay [3], in [4], in assay [5], in assay [6], in assay [7] and in assay [8] was inactive. For the same molecule, the molecule was called inactive in assay [9].
Regarding `OC(c1ccc(Cl)cc1)(c1ccc(Cl)cc1)C(Cl)(Cl)Cl`, the AC50 in assay [1] was 1.83 µM (active); in assay [2] it was 2.15 µM (active); in assay [3], 38.6 µM (active); in [5] it was 2.08 µM (active); in [9] it was 4.81 µM (active). Moreover, the outcome in assay [4], in assay [6], in assay [7] and in [8] was inactive.
On to `CO/N=C(/C1=NOCCO1)c1ccccc1Oc1ncnc(Oc2ccccc2Cl)c1F`, for which the molecule was classed as inactive in assay [10], in assay [3], in assay [4], in assay [5], in [6] and in assay [8]. Moreover, the AC50 in [1] is 7.05 µM (active); in assay [2], 7.18 µM (active); in assay [7], 20 µM (active); in assay [9] it was 20 µM (active).
`CCCN(CC)CC1COC2(CCC(C(C)(C)C)CC2)O1` (stereo not drawn): the call in [1], in assay [2], in assay [3], in assay [4], in [5] and in assay [6] was inactive. Further, the result in assay [7], in [8] and in assay [9] was inactive.
With `Clc1nc(Cl)nc(Nc2ccccc2Cl)n1`, the outcome in assay [1], in [2], in [3], in assay [4], in assay [5] and in assay [6] was inactive. The outcome in assay [7], in assay [8] and in assay [9] was inactive.
As for `O=C(Nc1ccccc1-c1ccc(Cl)cc1)c1cccnc1Cl`, the outcome in [1], in assay [2], in [3], in assay [4], in assay [5] and in assay [6] was inactive. Further, the outcome in assay [7] and in [8] was inactive. The AC50 in [9] was 28.5 µM (active).
Turning to `CS(=O)(=O)c1cc(C(F)(F)F)ccc1C(=O)c1cnoc1C1CC1`, the result in assay [3] and in assay [4] was inactive.
`Clc1cccc(C(Cl)(Cl)Cl)n1`: the outcome in assay [3] and in assay [4] was inactive.
On to `CC1(C)C(C(=O)OC(C#N)c2cccc(Oc3ccccc3)c2)C1(C)C` (stereo not drawn), for which the call in assay [1], in assay [2], in [3], in [4], in assay [5] and in [6] was inactive. Further, the values for the AC50 in assay [7], in assay [8] and in [9] were 0.44 µM (active), 0.309 µM (active) and 1.28 µM (active), respectively.
`CNC(=O)N(C)c1nnc(C(C)(C)C)s1`: the result in [3] and in [4] was inactive.
Take `CCNC(=O)NC(=O)C(C#N)=NOC`: the outcome in assay [3] and in assay [4] was inactive.
For the molecule `CCCCOCN(C(=O)CCl)c1c(CC)cccc1CC`, the outcome in [3] and in [4] was inactive.
`CSC(=O)c1c(C(F)F)nc(C(F)(F)F)c(C(=O)SC)c1CC(C)C`: the result in [3] and in assay [4] was inactive.
On to `Nc1cnn(-c2ccccc2)c(=O)c1Cl`, for which the outcome in [3] and in [4] was inactive.
In the case of `COC(=O)NS(=O)(=O)c1ccc(N)cc1`, the outcome in assay [3] and in assay [4] was inactive.
In the case of `CC(C)Nc1nc(Cl)nc(NC(C)C)n1`, the result in assay [3] and in [4] was inactive.
As to `COc1cc(OC)nc(NC(=O)NS(=O)(=O)c2ncccc2OCC(F)(F)F)n1`, the outcome in assay [3] and in [4] was inactive.
For the molecule `COP(=S)(OC)Oc1ccc([N+](=O)[O-])c(C)c1`, the outcome in assay [3] and in assay [4] was inactive.
With `Nc1c(Cl)c(Cl)nc(C(=O)O)c1Cl`, the outcome in assay [3] and in assay [4] was inactive.
Consider `COc1ccc(-c2ccccc2)cc1NNC(=O)OC(C)C`, for which the outcome in assay [3] and in assay [4] was inactive.
With `Cc1cnc(C2=NC(C)(C(C)C)C(=O)N2)c(C(=O)O)c1` (stereo not drawn), the outcome in assay [3] and in [4] was inactive.
For the molecule `O=P(O)(O)CCCl`, the outcome in assay [3] and in assay [4] was inactive.
Turning to `CCSC(=O)N1CCCCCC1`, the outcome in [3] and in [4] was inactive.
